Compound activity from PubChem.
Ecoli rRNA inh – reduced GFP signal of wild-type E. coli, primary screen, bacterial rRNA inhibitor project, GFP/RFP fluorescence, OD600, single point. E. coli WT GFP vs humanized-ribosome RFP mutants, 24 h; active compounds read low; DMSO median 0, no signal -100. GFP signal change (wild-type ribosome), % (no concentration beside the values). hit rate 1.6% among 350,000. AID 720706, 2013;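 active = significant combined selectivity score with lowered wild-type GFP, culture density cut under 30%, mutant RFP and density less affected; inactive = any of these conditions unmet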
MITF TRPM1 HTS – activators of MITF-driven TRPM1 promoter reporter, primary screen, cell-based, SK-MEL-5, luciferase, single point | activation, % at 12.5 µM | SK-MEL-5 TRPM1-promoter luciferase, 24 h; % of positive control, neutral wells = 0 | hit rate 0.75% among 300,000;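 active = mean activation of at least 80% with every replicate also reaching 80%; inconclusive = mean reaches 80% but some replicate falls short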;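 also: 0% = neutral control wells and 100% = parthenolide positive control wells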
esBAF inh – Bmi1 luciferase reporter increase in mESCs, primary screen, esBAF inhibitor project, mouse ES cells, Bmi1 luciferase knock-in, single point; reporter increase, % at 12.5 µM; hit rate 2% among 350,000; 24 h; 100% = twice the neutral-well signal; in the data active = activation above about 40%; inconclusive = no clear call, values can overlap the other calls;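 also: 0% = median of the plate's neutral control wells and 100% = double that signal; a rise in the Bmi1 reporter signal indicates esBAF inhibition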
MLL AF4-AF9 inh – inhibitors of AF4 peptide binding to AF9, primary screen, biochemical, AlphaScreen, biotin-AF4 peptide, FLAG-AF9, single point; hit rate 0.47% among 350,000; AID 651704, 2012; Protein AF-9 (Homo sapiens), P42568; inhibition, % at 10 µM;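 active = every replicate reaching a set inhibition limit, whatever the replicate mean, cut at about 25% in these data; inconclusive = mean inhibition reaches that limit but some replicates miss it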;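 also: 0% = plate neutral control median and 100% = total signal loss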
Target sequence (P42568 whole entry, looked up): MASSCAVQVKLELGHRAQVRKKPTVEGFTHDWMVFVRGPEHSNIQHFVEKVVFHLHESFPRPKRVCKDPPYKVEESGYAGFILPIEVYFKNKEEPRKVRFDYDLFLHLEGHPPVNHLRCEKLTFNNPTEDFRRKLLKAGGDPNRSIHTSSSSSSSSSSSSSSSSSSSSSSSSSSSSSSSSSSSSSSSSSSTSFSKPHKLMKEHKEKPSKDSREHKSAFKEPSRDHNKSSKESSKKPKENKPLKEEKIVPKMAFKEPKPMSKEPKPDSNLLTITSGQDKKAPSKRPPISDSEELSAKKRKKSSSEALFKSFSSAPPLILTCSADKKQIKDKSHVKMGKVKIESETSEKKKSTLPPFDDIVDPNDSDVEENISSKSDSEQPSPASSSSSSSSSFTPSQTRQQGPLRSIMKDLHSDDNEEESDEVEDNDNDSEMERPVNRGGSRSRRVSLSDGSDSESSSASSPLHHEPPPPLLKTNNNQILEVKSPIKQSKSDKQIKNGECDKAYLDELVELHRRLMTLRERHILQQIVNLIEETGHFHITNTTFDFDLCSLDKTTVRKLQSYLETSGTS
Wnt act – Wnt/beta-catenin pathway activators, primary screen, cell-based, plate reader, single point; Wnt/beta-catenin reporter cell assay, activator; hit rate 1.2% among 300,000; activation, % at 9.35 µM; in the data active = activation above about 30%, passing the limit was not always enough; inconclusive = no clear call, values can overlap the other calls;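 also: 0% = neutral control wells and 100% = positive control wells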
Active calls of the source: *; ? = inconclusive; · = not tested or not shown. Compounds with a hit are over-represented: about 3.7% of the library has one in this group of screens.

SMILES | Ecoli rRNA inh | MITF TRPM1 HTS | esBAF inh | MLL AF4-AF9 inh | Wnt act
CCOC(=O)c1c(NC(=O)COC(=O)c2ccccn2)sc2c1CCC2 | -18* | 0 | 6 | 1 | ·
CCCN(CCC)CCCNc1ccc(C(=O)Nc2cccc(OC)c2)cc1[N+](=O)[O-] | -10 | 19 | -2 | 14 | 0
Cc1ccc([C@H]2N[C@]3(CCCN(Cc4cccn4C)C3=O)[C@H]3C(=O)N(C)C(=O)[C@@H]23)cc1 | -4 | · | -1 | 4 | -2
CCOC(=O)c1c(N)sc(C(O)(C(F)(F)F)C(F)(F)F)c1-c1ccc(OC)cc1OC | -27* | -9 | 0 | -31 | -6
CC(=O)c1cccc(Nc2ccc(Br)cc2)c1 | -11 | · | 54* | -3 | 18
O=C(CCC1CCCN(C(=O)c2cc3ccccc3o2)C1)NCc1ccc(F)c(F)c1 (stereo not drawn) | -21 | · | 56* | 1 | -1
CC(C)(C)Cc1nnc(NC(=O)CSc2ccccc2)s1 | 7 | · | 72* | -4 | 17
O=C(OCC(=O)c1c[nH]c2ccccc12)c1cccc([N+](=O)[O-])c1 | -1 | 17 | -8 | 11 | 4
O=C(N/N=C\c1cn(-c2ccccc2)nc1-c1ccccc1)c1ccc2c(c1)OCO2 | · | 42 | 44* | · | -2
Cc1ccc(C(=O)NC(C#N)=C(Cl)Cl)cc1 | -27* | · | · | -7 | 77*
Nc1c(N(CCC2=CCCCC2)C(=O)C2CC2)c(=O)[nH]c(=O)n1Cc1ccccc1 | 8 | 3 | · | -1 | -3
Cc1cc(/C=C2/C(=O)N(C)C(=S)N2C)ccc1N1CCCC1 | 8 | 55 | 78* | 3 | 44*
Cc1ccc(S(=O)(=O)CCC(=O)N(C)c2c(N)n(Cc3ccccc3)c(=O)[nH]c2=O)cc1 | -1 | -1 | 6 | -15 | -3
Fc1ccc(-n2nnc(-c3ccccc3Cl)n2)cc1 | -11 | · | 0 | -3 | -1
CCOC(=O)CNC(=O)C1CCCc2c1[nH]c1ccc(Cl)cc21 (stereo not drawn) | -36 | -5 | 4 | 3 | -2
Cc1ccc2c(C)c(C(=O)Nc3ccc(S(N)(=O)=O)cc3)oc2c1C | 8 | 21 | -3 | -2 | 30*
Cc1ccc(S(=O)(=O)N2CCOC2CNC(=O)C(=O)NCCc2c[nH]c3ccccc23)cc1 (stereo not drawn) | -22 | -13 | · | 2 | -13
Cc1ccc(C(=O)CSc2cc(C)[nH]c(=O)n2)cc1 | 5 | 26 | -26 | 0 | 29
COc1cccc(NC(=O)c2cc3ccccc3cc2OC)c1 | -16 | · | 50* | -5 | 49*
Cc1ccc(C(O)P(=O)(OC2CCCCC2)OC2CCCCC2)cc1 (stereo not drawn) | · | · | -1 | · | ·
CC(=O)Nc1ccc(/C=N/Nc2nc3ccccc3s2)cc1 | -4 | 53 | -38 | 4 | 57*
O=[N+]([O-])c1ccc(CSc2nc3ccccc3o2)cc1 | · | 97* | · | · | 25
CN(C(=O)CSc1nncn1-c1ccccc1)C1CCS(=O)(=O)C1 (stereo not drawn) | -1 | 4 | 1 | 7 | 2
CC(=O)C(C)Oc1ccc2c3c(c(=O)oc2c1)CCCCC3 (stereo not drawn) | · | ? | 66* | · | ·
CN1CCN(C2CCN(Cc3ccc(O)c4ncccc34)CC2)CC1 | -29 | -2 | -1 | 47* | -5
SMILES | Ecoli rRNA inh | MITF TRPM1 HTS | esBAF inh | MLL AF4-AF9 inh | Wnt act
Cc1ccc2c(c1)C(c1ccncc1)=NNC(c1ccccc1)=N2 | 16 | 20 | 25 | 0 | 3
COc1ccc(CNc2ncnc3cc(OC)c(OC)cc23)cc1OC | -17* | 13 | · | 2 | -1
CCO[C@H]1OC(C(=O)NCc2ccccc2)=C[C@@H](c2ccccc2)[C@@H]1CCCO | -25* | -6 | -32 | 0 | -4
O=C(CSc1ncnc2[nH]ncc12)Nc1cccc(Oc2ccccc2)c1 | -43* | 1 | -5 | -7 | 0
NS(=O)(=O)c1ccc(NC(=O)N2c3ccccc3Sc3ccccc32)cc1 | -45* | 0 | -5 | 8 | -2
O=C1CSC(=S)N1/N=C/c1cccnc1 | -1 | · | · | 0 | 41*
Cc1ccc(-c2c[n+](CC(=O)Nc3ccccc3C)c3n2CCC3)cc1 | · | -6 | · | 3 | 0
Cc1noc(C)c1NC(=O)Nc1cccc2c1O[C@@H](CN(C)S(=O)(=O)c1cccs1)[C@H](C)CN([C@@H](C)CO)C2=O | -2 | · | -4 | -2 | ·
O=C(NC(=S)NC1CCCCC1)c1ccccc1 | · | 53 | 45* | 3 | 17
Cc1ccc(C(=O)Nc2cccnc2)cc1Cl | -10 | · | 55* | 2 | 7
CC(=O)c1ccc(OCc2cc(C(=O)N(C)Cc3ccccn3)no2)cc1 | 2 | 99* | 104* | 0 | 19
Cc1ccc(/C=N\Nc2nc3ccc(Cl)cc3[nH]2)o1 | -60 | 39 | · | · | 68*
CN(C)c1ccc(CN(Cc2ccco2)C(=O)c2ccco2)cc1 | -8 | 1 | 4 | 16 | -2
C=CCN1CCc2c(cc(O)c(O)c2Cl)C(c2ccccc2)C1 (stereo not drawn) | -11 | 8 | 2 | 52* | -3
CCSc1nsc(NC(=O)Nc2cccc(OC)c2)n1 | -59 | 56 | 17 | -1 | 15
COc1ccccc1CNCC(=O)Nc1cc(S(=O)(=O)N2CCCCC2)ccc1C | -5 | -13 | -9 | 4 | -4
CCOc1ccc(-n2c(=S)sc3c(=O)n(-c4ccccc4)c(SC)nc32)cc1 | 11 | 8 | 3 | -4 | -1
N/C(=N\OC(=O)CC1CCCCC1)c1ccncc1 | · | 9 | · | · | 1
COc1ccc(OCc2cc(C(=O)NCC(C)Oc3cccnc3)no2)c(Cl)c1 (stereo not drawn) | -15 | 23 | 70* | 1 | 5
CN(C)c1ccc(NC(=O)CN2CCc3ccccc3C2)cc1 | 0 | 46 | 44* | 5 | 5
CCOc1ccc(S(=O)(=O)Nc2cccc(C(=O)N3CC(C)OC(C)C3)c2)cc1 (stereo not drawn) | -4 | -6 | 1 | 5 | -1
C#CCOCCOCCOCCNc1nc(N2CCN(C(=O)CCCCCCCCCCNC(=O)[C@@H](CCC(=O)O)n3cc(CCCCCN)nn3)CC2)nc(N2CCN(C(=O)CCCCCCCCCCNC(=O)[C@H](CO)n3cc(CCCCCN)nn3)CC2)n1 | · | 2 | 4 | · | ·
CN1CCCCN2[C@H](CO)[C@@H](c3ccc(Br)cc3)[C@H]2C1 | 4 | · | -3 | -3 | ·
CCC(C)CN1C(=O)CN(S(C)(=O)=O)CC1(C)C(=O)NC(C)C (stereo not drawn) | 11 | · | · | -1 | -2
COc1ccc(CNC(=O)c2ccncc2)cc1 | 5 | -3 | 0 | 2 | 1
N#Cc1c(/N=C/c2cc(Br)cs2)sc2c1CCC2 | · | 57 | 78* | · | ·
CCOC(=O)C(C)Oc1cccc2c(=O)n(CC(=O)Nc3cccc(OC)c3)ccc12 (stereo not drawn) | 8 | 2 | -12 | -9 | -1
CC(C)N1CCN(Cc2cccc3nonc23)CC1CCO (stereo not drawn) | 6 | -4 | 1 | 1 | -1
C[C@@H]1CCCCO[C@H](CN(C)Cc2ccc(C(F)(F)F)cc2)[C@@H](C)CN([C@H](C)CO)C(=O)c2cc(N(C)C)ccc2O1 | -1 | · | -12 | 11 | ·
C[C@@H]1CN([C@H](C)CO)C(=O)c2cc(NS(=O)(=O)c3ccccc3)ccc2O[C@H]1CN(C)C(=O)NC1CCCCC1 | 1 | · | -8 | -3 | ·
